Results published in PubChem BioAssay (NCATS).
Records with an inconclusive call do not appear. The source made the active and inactive calls. Unless noted, calls come from the whole dose curve; as a rule, active = well fitted cell-killing curve with a large enough effect; inconclusive = small, poorly fitted or top-dose-only effect; inactive = flat fitted curve, though single readings scatter.

Columns and labels:
[1] = Cell Viability - LYMP2-025 (AID 976);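 note: series mostly up to about 92 µM; plate controls were DMSO only for no effect and tetraoctylammonium bromide control for full effect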
Method in brief: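 Acute cytotoxicity is scored as a concentration-dependent fall in intracellular ATP, measured by luciferase luminescence, in human lymphoblastoid LYMP2-025 cells exposed to compound for 24 hours at 37 C. AC50 values come from standard Hill fits.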

[2] = Cell Viability - LYMP2-002 (AID 977);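 note: series mostly up to about 92 µM; compound exposure lasted 24 h at 37 °C; plate controls were DMSO only for no effect and 92 µM tetraoctylammonium bromide for full effect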
Method in brief: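 Human lymphoblastoid cells, 2500/well, complete medium; 5 h 37 C settle; compound 24 h 37 C; CellTiter-Glo, 30 min RT; luminescence. Decrease in ATP = cytotoxicity; AC50 via Hill equation.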

[3] = Cell Viability - LYMP2-006 (AID 978); note: series mostly up to about 92 µM; % is set by controls: 0 for no effect and ±100 for the full control effect; nearly all actives have a fitted effect of over 60% in size
Method in brief: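 Human lymphoblastoid cells (LYMP2-006), 2500/well in complete medium, were treated with compound for 24 hr at 37 C. Cellular ATP was read by CellTiter-Glo luminescence after 30 min, and AC50 values came from Hill-equation fits of concentration-response data.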

[4] = Cell Viability - LYMP2-007 (AID 979);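 note: cells exposed to compound for 24 h before reading; 0% = DMSO only and the negative end = 92 µM tetraoctylammonium bromide; nearly all actives have a fitted effect of over 60% in size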
Method in brief: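 Cells are seeded at 2500 per well and rested 5 hr. Compounds are then added over a concentration series for 24 hr at 37 C. CellTiter-Glo is added for 30 min at room temperature before luminescence reading.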

[5] = Cell Viability - LYMP2-008 (AID 980); note: % is set by controls: 0 for no effect and ±100 for the full control effect; nearly all actives have a fitted effect of over 60% in size
Method in brief: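 Cells seeded at 2500/well and rested 5 hr at 37 C; compounds added over a concentration range and incubated 24 hr at 37 C; CellTiter-Glo added, 30 min at room temperature; luminescence read and AC50 fitted with Hill model.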

[6] = Cell Viability - LYMP2-010 (AID 981); note: % is set by controls: 0 for no effect and ±100 for the full control effect; nearly all actives have a fitted effect of over 55% in size
Method in brief: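 Steps: seed 2500 LYMP2-010 cells per well; incubate 5 hr at 37 C; add compound; incubate 24 hr at 37 C; add CellTiter-Glo, wait 30 min at room temperature; read luminescence. Concentration-response fitted to Hill equation for AC50.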

[7] = Cell Viability - LYMP2-012 (AID 982);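 note: cellular ATP by luciferase luminescence where a drop means cytotoxicity; cells exposed to compound for one day before reading; 0% = DMSO only and full loss = 92 µM tetraoctylammonium bromide; nearly all actives have a fitted effect of over 55% in size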
[8] = Cell Viability - LYMP2-014 (AID 983);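 note: series mostly up to about 92 µM; plate controls were DMSO only for no effect and 92 µM tetraoctylammonium bromide for full effect; nearly all actives have a fitted effect of over 50% in size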
Method in brief: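 Cells are plated at 2500/well and left 5 hr at 37 C. Compounds are added across a concentration range and incubated 24 hr at 37 C in complete medium. CellTiter-Glo is added, and luminescence is read after 30 min at room temperature.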

[9] = Cell Viability - LYMP2-016 (AID 984); note: % is set by controls: 0 for no effect and ±100 for the full control effect; nearly all actives have a fitted effect of over 55% in size
Method in brief: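 Human lymphoblastoid LYMP2-016 cells, 2500 per well, treated with compounds for 24 h at 37 C. Viability read as intracellular ATP by CellTiter-Glo luminescence after 30 min at room temperature; AC50 from Hill fits of concentration-response.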

[10] = Cell Viability - LYMP2-018 (AID 985);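 note: compound exposure lasted 24 hr at 37 °C; plate controls were DMSO only for no effect and tetraoctylammonium bromide at 92 µM for full effect; nearly all actives have a fitted effect of over 50% in size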
Method in brief: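 Seed 2500 lymphoblastoid cells per well, incubate 5 hr at 37 C, add compound and incubate 24 hr at 37 C, add CellTiter-Glo, wait 30 min at room temperature, then read luminescence.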

[11] = Cell Viability - LYMP2-020 (AID 986);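 note: series mostly up to about 92 µM; plate controls were DMSO only for no effect and tetraoctylammonium bromide at 92 µM for full effect; nearly all actives have a fitted effect of over 55% in size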
Method in brief: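 Seed 2500 cells per well and incubate 5 hr at 37 C. Add compounds at a concentration series and incubate 24 hr at 37 C. Add CellTiter-Glo, wait 30 min at RT, read luminescence, and fit a Hill curve for AC50.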

[12] = Cell Viability - LYMP2-022 (AID 987)
Method in brief: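 Cells were seeded at 2500 per well, rested 5 hr at 37 C, and treated with titrated compounds for 24 hr at 37 C. Cellular ATP was then quantified by luciferase luminescence, and AC50 values were derived from Hill-modelled concentration-response curves.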

[13] = Cell Viability - LYMP2-024 (AID 988);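 note: plate controls were DMSO only for no effect and 92 µM tetraoctylammonium bromide for full effect; nearly all actives have a fitted effect of over 60% in size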
Method in brief: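 qHTS cytotoxicity, human lymphoblastoid line, complete medium; 24 h cpd treatment, 37 C; CellTiter-Glo ATP luminescence readout; tetraoctylammonium bromide positive control; AC50 via Hill fit.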

[14] = Cell Viability - LYMP2-026 (AID 989); note: % is set by controls: 0 for no effect and ±100 for the full control effect; nearly all actives have a fitted effect of over 50% in size
Method in brief: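 Cells are seeded at 2500 per well and held 5 hr at 37 C. Compounds are added in concentration series for 24 hr, then CellTiter-Glo reagent is applied and luminescence read.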

[15] = Cell Viability - LYMP1-002 - Assay at 24 hr (AID 993); note: % is set by controls: 0 for no effect and ±100 for the full control effect
Method in brief: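 Acute toxicity is measured as concentration-dependent loss of cellular ATP in a human lymphoblastoid line (Coriell LYMP1-002) after 24 h treatment in complete medium. ATP is quantified by luciferase luminescence and AC50 derived by Hill modelling.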

[16] = Cell Viability - LYMP1-002 - Assay at 40 hr (AID 994)
Method in brief: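 Cells are plated at 2500 per well and rested 5 hr at 37 C. Compounds are added and incubated 40 hr at 37 C. CellTiter-Glo reagent is added for 30 min at room temperature before luminescence is read.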

[17] = qHTS Assay for Identification of Small Molecule Inducers of Hypoxia Response (AID 2120; active = well fitted curve in the direction sought with a large enough effect in the signal ratio, with a control signal flat, not every such curve was filed as active; the % refers to the signal ratio; note: 0% is about no effect)
Method in brief: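 Cell-based qHTS for reporter induction: hypoxia response element controlled beta-lactamase in ME-180 cells. Compounds incubated 17 h at 37 degrees C; activity from blue/green (460/530 nm) ratio, inducers ranked by AC50.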

[18] = target: Estrogen receptor (Homo sapiens) (UniProt P03372); assay: qHTS assay for small molecule antagonists of estrogen receptor alpha signaling (AID 588513; active = well fitted curve in the direction sought with a large enough effect in the signal ratio, with a control signal flat, not every such curve was filed as active; the % refers to the signal ratio; note: % is set by controls: 0 for no effect and ±100 for the full control effect)
Estrogen receptor (Homo sapiens), sequence (P03372 whole entry, looked up): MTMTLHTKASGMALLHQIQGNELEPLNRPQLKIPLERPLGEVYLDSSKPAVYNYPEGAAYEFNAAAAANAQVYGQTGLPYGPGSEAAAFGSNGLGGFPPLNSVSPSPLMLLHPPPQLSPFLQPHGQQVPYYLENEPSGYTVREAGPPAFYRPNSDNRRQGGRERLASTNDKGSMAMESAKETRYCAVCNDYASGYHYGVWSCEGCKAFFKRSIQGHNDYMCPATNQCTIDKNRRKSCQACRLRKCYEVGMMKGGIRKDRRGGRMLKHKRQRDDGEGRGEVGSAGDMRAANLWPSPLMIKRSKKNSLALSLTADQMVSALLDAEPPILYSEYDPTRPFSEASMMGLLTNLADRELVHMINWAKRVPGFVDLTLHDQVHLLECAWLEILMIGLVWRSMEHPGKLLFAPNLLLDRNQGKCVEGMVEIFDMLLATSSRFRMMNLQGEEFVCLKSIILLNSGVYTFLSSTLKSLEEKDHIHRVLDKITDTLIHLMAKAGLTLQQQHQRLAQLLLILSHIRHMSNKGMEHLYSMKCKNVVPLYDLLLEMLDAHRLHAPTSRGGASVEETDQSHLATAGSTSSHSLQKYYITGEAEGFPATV
Method in brief: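 ER-alpha-UAS-bla GripTite HEK 293 cells in 2% charcoal/dextran-treated FBS medium; compounds titrated (1:2, duplicate), then stimulated with 0.5 nM 17-beta-estradiol for 18 h at 37C. CCF4 beta-lactamase fluorescence; Hill-fit IC50 and efficacy.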

[19] = target: Estrogen receptor (Homo sapiens) (UniProt P03372); assay: qHTS assay for small molecule agonists of estrogen receptor alpha signaling (AID 588514; calls by dose curve;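 note: 0% = vehicle only and 100% = reference agonist; nearly all actives have a fitted effect of over 70% in size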)
Method in brief: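 Efficacy is expressed against 20 nM 17-beta-estradiol (100%) and DMSO basal (0%); EC50 from Hill equation. Assay: beta-lactamase reporter in ER-alpha-UAS-bla HEK 293 cells, 18 h compound incubation, CCF4 detection.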

[20] = target: Androgen receptor (Homo sapiens) (UniProt P10275); assay: qHTS assay for small molecule agonists of androgen receptor signaling (AID 588515; active = well fitted curve in the direction sought with a large enough effect in the signal ratio, with a control signal flat; the % refers to the signal ratio; note: % is set by controls: 0 for no effect and ±100 for the full control effect); settings: AR-UAS-bla HEK293, beta-lactamase ratio, agonist 16 h; active compounds read high
Androgen receptor (Homo sapiens), sequence (P10275 whole entry, looked up): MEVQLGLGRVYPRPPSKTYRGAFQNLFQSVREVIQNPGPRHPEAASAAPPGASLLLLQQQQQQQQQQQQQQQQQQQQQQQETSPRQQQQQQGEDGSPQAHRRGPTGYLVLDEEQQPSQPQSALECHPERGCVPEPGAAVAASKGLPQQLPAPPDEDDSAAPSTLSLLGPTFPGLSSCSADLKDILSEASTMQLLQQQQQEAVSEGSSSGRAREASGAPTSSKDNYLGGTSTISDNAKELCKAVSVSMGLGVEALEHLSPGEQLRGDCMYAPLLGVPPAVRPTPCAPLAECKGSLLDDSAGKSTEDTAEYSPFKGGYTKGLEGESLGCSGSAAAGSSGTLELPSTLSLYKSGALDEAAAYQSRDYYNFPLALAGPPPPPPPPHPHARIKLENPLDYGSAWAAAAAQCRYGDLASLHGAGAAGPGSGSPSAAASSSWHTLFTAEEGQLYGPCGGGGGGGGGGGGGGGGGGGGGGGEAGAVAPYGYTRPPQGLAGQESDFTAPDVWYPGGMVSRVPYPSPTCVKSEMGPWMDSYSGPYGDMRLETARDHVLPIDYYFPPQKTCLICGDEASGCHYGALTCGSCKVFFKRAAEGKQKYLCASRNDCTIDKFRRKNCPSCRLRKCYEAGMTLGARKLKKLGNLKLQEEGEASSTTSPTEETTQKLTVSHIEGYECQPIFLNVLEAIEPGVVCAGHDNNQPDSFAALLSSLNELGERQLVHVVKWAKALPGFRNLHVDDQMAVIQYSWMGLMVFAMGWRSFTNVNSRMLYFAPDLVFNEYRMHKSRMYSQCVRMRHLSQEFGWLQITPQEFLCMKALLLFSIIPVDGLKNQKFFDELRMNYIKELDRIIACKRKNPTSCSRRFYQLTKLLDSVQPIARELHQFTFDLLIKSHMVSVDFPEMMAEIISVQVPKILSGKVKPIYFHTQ
Method in brief: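 Stimulation of an AR-responsive β-lactamase reporter in GripTite HEK293 cells was measured after 16 h compound exposure at 37 °C, via CCF4 fluorescence after 2 h RT. EC50 from Hill fits, normalized to R1881 at 30 nM.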

CCC(C)(C)C(=O)O
inactive: Potency [1] | Potency [2] | Potency [3] | Potency [4] | Potency [5] | Potency [6] | Potency [7] | Potency [8] | Potency [9] | Potency [10] | Potency [11] | Potency [12] | Potency [13] | outcome [14] | Potency [15] | Potency [16] | outcome [17] | outcome [18] | Potency [19] | activation [20] -5.44%

Cc1cccc(C)c1O
inactive: Potency [1] | Potency [2] | Potency [3] | Potency [4] | Potency [5] | Potency [6] | Potency [7] | Potency [8] | Potency [9] | Potency [10] | Potency [11] | Potency [12] | Potency [13] | outcome [14] | Potency [15] | Potency [16] | outcome [17] | outcome [18] | Potency [19] | activation [20] -2.64%

CC(=O)Nc1ccc(N)cc1
inactive: Potency [1] | Potency [2] | Potency [3] | Potency [4] | Potency [5] | Potency [6] | Potency [7] | Potency [8] | Potency [9] | Potency [10] | Potency [11] | Potency [12] | Potency [13] | outcome [14] | Potency [15] | Potency [16] | outcome [17] | outcome [18] | Potency [19] | activation [20] -10.4%

Cc1ccc2cccnc2c1
inactive: Potency [1] | Potency [2] | Potency [3] | Potency [4] | Potency [5] | Potency [6] | Potency [8] | Potency [9] | Potency [10] | Potency [11] | Potency [12] | Potency [13] | outcome [14] | Potency [16] | outcome [17] | outcome [18] | Potency [19] | activation [20] 14.8%

CCOc1ccc(NC(C)=O)cc1N
inactive: Potency [1] | Potency [2] | Potency [3] | Potency [4] | Potency [5] | Potency [6] | Potency [7] | Potency [8] | Potency [9] | Potency [10] | Potency [11] | Potency [12] | Potency [13] | Potency [16] | outcome [17] | outcome [18] | Potency [19] | activation [20] 0.896%

Cc1ccc(C)c(N)c1
inactive: Potency [1] | Potency [2] | Potency [3] | Potency [4] | Potency [5] | Potency [6] | Potency [7] | Potency [8] | Potency [9] | Potency [10] | Potency [11] | Potency [12] | Potency [13] | outcome [14] | Potency [15] | Potency [16] | outcome [17] | outcome [18] | Potency [19]

NC(=O)c1cccc([N+](=O)[O-])c1
inactive: Potency [1] | Potency [2] | Potency [3] | Potency [4] | Potency [5] | Potency [6] | Potency [7] | Potency [8] | Potency [9] | Potency [10] | Potency [11] | Potency [12] | Potency [13] | outcome [14] | Potency [15] | Potency [16] | outcome [17] | outcome [18] | Potency [19] | activation [20] 2.01%

C[C@@H]1CC2(OC3C[C@@]4(C)C5=CC[C@H]6C(C)(C)C(O[C@@H]7OC[C@@H](O)[C@H](O)[C@H]7O)CC[C@@]67C[C@@]57CC[C@]4(C)C31)OC(O)C1(C)OC21 (stereo partly specified)
inactive: Potency [1] | Potency [2] | Potency [3] | Potency [4] | Potency [5] | Potency [6] | Potency [7] | Potency [8] | Potency [9] | Potency [10] | Potency [11] | Potency [12] | Potency [13] | outcome [14] | Potency [16] | outcome [17] | outcome [18] | Potency [19] | activation [20] -11%

CCC(C)(C)C
inactive: Potency [1] | Potency [2] | Potency [3] | Potency [4] | Potency [5] | Potency [6] | Potency [7] | Potency [8] | Potency [9] | Potency [10] | Potency [11] | Potency [12] | Potency [13] | outcome [14] | Potency [15] | Potency [16] | outcome [17] | outcome [18] | Potency [19]

CC(=O)c1ccccc1[N+](=O)[O-]
inactive: Potency [1] | Potency [2] | Potency [3] | Potency [4] | Potency [5] | Potency [6] | Potency [7] | Potency [8] | Potency [9] | Potency [10] | Potency [11] | Potency [12] | Potency [13] | outcome [14] | Potency [15] | Potency [16] | outcome [17] | outcome [18] | Potency [19]

COC(=O)CS
inactive: Potency [1] | Potency [2] | Potency [3] | Potency [4] | Potency [5] | Potency [6] | Potency [7] | Potency [8] | Potency [9] | Potency [10] | Potency [11] | Potency [12] | Potency [13] | outcome [14] | Potency [15] | Potency [16] | outcome [17] | outcome [18] | Potency [19]

COc1ccc(N=[N+]([O-])c2ccc(OC)cc2)cc1
inactive: Potency [1] | Potency [2] | Potency [3] | Potency [4] | Potency [5] | Potency [6] | Potency [7] | Potency [8] | Potency [9] | Potency [10] | Potency [11] | Potency [12] | Potency [13] | outcome [14] | Potency [15] | Potency [16] | outcome [17] | outcome [18] | Potency [19]

Cc1nc2ccc(Cl)cc2[nH]1
inactive: Potency [1] | Potency [2] | Potency [3] | Potency [4] | Potency [5] | Potency [6] | Potency [7] | Potency [8] | Potency [9] | Potency [10] | Potency [11] | Potency [12] | Potency [13] | outcome [14] | Potency [15] | Potency [16] | outcome [17] | outcome [18] | Potency [19]

Cc1cccc(C)c1
inactive: Potency [1] | Potency [2] | Potency [3] | Potency [4] | Potency [5] | Potency [6] | Potency [7] | Potency [8] | Potency [9] | Potency [10] | Potency [11] | Potency [12] | Potency [13] | outcome [14] | Potency [15] | Potency [16] | outcome [17] | outcome [18] | Potency [19]

O=c1[nH][nH]c(=O)c2cc([N+](=O)[O-])ccc12
inactive: Potency [1] | Potency [2] | Potency [3] | Potency [4] | Potency [5] | Potency [6] | Potency [7] | Potency [8] | Potency [9] | Potency [10] | Potency [11] | Potency [12] | Potency [13] | outcome [14] | Potency [15] | Potency [16] | outcome [17] | outcome [18] | Potency [19]

CC(=O)c1nccs1
inactive: Potency [1] | Potency [2] | Potency [3] | Potency [4] | Potency [5] | Potency [6] | Potency [7] | Potency [8] | Potency [9] | Potency [10] | Potency [11] | Potency [12] | Potency [13] | outcome [14] | Potency [15] | Potency [16] | outcome [17] | outcome [18] | Potency [19]
